Assays:
Assay in all cases: PBM binding z-score (relative to random genomic background probes); higher = stronger binding; sequences stand for … in GC…GCGATTGACAGCGTAGAATGAAGG
[1] = tested on: FXR:RXRa (NR concentration 270 nM, RXRa partner concentration 90 nM)
In short: (§1)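 Ligand-free nuclear receptor dimers were applied to custom Agilent 4×180K protein-binding microarrays whose double-stranded probes carried direct-repeat seeds, single-nucleotide variants, half-site ablations and random human genomic background sequences in 34-nt variable regions. Incubation lasted 1 h. Binding z-scores were computed against the random background probes from regression-normalized fluorescence.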

[2] = tested on: LXRa:RXRa (NR concentration 270 nM, RXRa partner concentration 90 nM)
In short: as §1

[3] = tested on: LXRa homodimer (NR concentration 270 nM)
In short: as §1

[4] = tested on: LXRb:RXRa (NR concentration 270 nM, RXRa partner concentration 90 nM)
In short: as §1

[5] = tested on: LXRb homodimer (NR concentration 270 nM)
In short: as §1

[6] = tested on: PPARa:RXRa (NR concentration 270 nM, RXRa partner concentration 90 nM)
In short: as §1

[7] = tested on: PPARg:RXRa (NR concentration 180 nM, RXRa partner concentration 90 nM)
In short: as §1

[8] = tested on: PPARg:RXRa 270nM:90nM, anti-RXR (NR concentration 270 nM, RXRa partner concentration 90 nM)
In short: as §1

[9] = tested on: PPARg:RXRa 30nM:10nM, anti-RXR (NR concentration 30 nM, RXRa partner concentration 10 nM)
In short: as §1

[10] = tested on: PPARg:RXRa 90nM:30nM, anti-RXR (NR concentration 90 nM, RXRa partner concentration 30 nM)
In short: as §1

[11] = tested on: PPARg:RXRa DBDmut IVT, anti-RXR (DBD mutation: RXRa K156A/R161A, NR concentration 270 nM, RXRa partner concentration 90 nM)
In short: as §1

[12] = tested on: PPARg:RXRa IVT, anti-PPARg (NR concentration 270 nM, RXRa partner concentration 90 nM)
In short: as §1

[13] = tested on: PPARg DBDmut:RXRa IVT, anti-PPARg (DBD mutation: PPARg1 K132A/R137A, NR concentration 270 nM, RXRa partner concentration 90 nM)
In short: as §1

[14] = tested on: PPARg DBDmut IVT, anti-PPARg (DBD mutation: PPARg1 K132A/R137A, NR concentration 270 nM)
In short: as §1

[15] = tested on: PPARg homodimer (NR concentration 180 nM)
In short: as §1

[16] = tested on: PXR:RXRa (NR concentration 270 nM, RXRa partner concentration 90 nM)
In short: as §1

[17] = tested on: PXR homodimer (NR concentration 270 nM)
In short: as §1

[18] = tested on: RARa:RXR (NR concentration 270 nM, RXRa partner concentration 90 nM)
In short: as §1

[19] = tested on: RARa homodimer (NR concentration 270 nM)
In short: as §1

[20] = tested on: RARb:RXRa (NR concentration 270 nM, RXRa partner concentration 90 nM)
In short: as §1

Sequence | PBM binding z-score [1] | PBM binding z-score [2] | PBM binding z-score [3] | PBM binding z-score [4] | PBM binding z-score [5] | PBM binding z-score [6] | PBM binding z-score [7] | PBM binding z-score [8] | PBM binding z-score [9] | PBM binding z-score [10] | PBM binding z-score [11] | PBM binding z-score [12] | PBM binding z-score [13] | PBM binding z-score [14] | PBM binding z-score [15] | PBM binding z-score [16] | PBM binding z-score [17] | PBM binding z-score [18] | PBM binding z-score [19] | PBM binding z-score [20]
CCTTACGGGTAACTGACAGGTTATAGCATTTGGA | 0.183 | 0.937 | 9.84e-05 | 0.454 | -0.428 | 0.56 | 0.319 | 0.0456 | -0.0329 | -0.0443 | 1.03 | 0.095 | -0.022 | -0.575 | 0.529 | 0.109 | -0.252 | 0.585 | 0.214 | 0.274
CCCAGTAGGTTATGGGGCATTCAGGCAACGGTGA | 0.192 | 0.622 | -0.205 | -0.0107 | -0.618 | 2.63 | 5.2 | 5.47 | 4.14 | 5.66 | 3.64 | 4.66 | -0.461 | -0.268 | 0.645 | -0.0768 | -0.414 | 0.112 | -0.0462 | 0.967
AGACAAAGTTCACTAGGTAACGTAAGATTCAGCT | 5.15 | 4.98 | 2.65 | 3.12 | 1.08 | 4.76 | 6 | 5.55 | 2.55 | 4.7 | 2.37 | 4.14 | 1.01 | 0.842 | 1.94 | 3.7 | 2 | 2.91 | 0.576 | 4.83
CGAACTAGGTCATTGACAGGACAGTGAGTAGTAA | 4.28 | 3.06 | 0.194 | 1.92 | -0.291 | 4.8 | 7.21 | 6.03 | 3.7 | 5.57 | 8.17 | 8.32 | 0.587 | 2.61 | 1.63 | 1.38 | 0.241 | 2.09 | 0.277 | 3.6
TCTATTAGTTGAAGGGCAACCGCCGAGTCCGTTT | 0.913 | 0.871 | 0.578 | 0.586 | 0.231 | 0.935 | -0.454 | 2.19 | 3.81 | 2.91 | 2.32 | 0.783 | 0.465 | 1.32 | 1.11 | 0.779 | 0.698 | 0.905 | 1.14 | 1.74
TTACCAGGGTGAGCTGAGGTCGTTGATCCAACTC | 1.3 | 1.44 | -0.264 | 0.797 | -1.42 | 1.87 | 0.186 | 1.08 | -0.0751 | 0.766 | 0.596 | 1.4 | -1.02 | -0.726 | 0.323 | 5.42 | 0.925 | 2.13 | -0.657 | 1.24
CCTACTGGGCCATCAGGTAATTGATATCAACGTT | -0.165 | -0.235 | -0.14 | -0.089 | -0.373 | 0.452 | 1.15 | 1.85 | 0.313 | 1.17 | 4.07 | 4.05 | -0.379 | 0.313 | 0.173 | -0.337 | -0.167 | -0.328 | -0.0481 | 0.0726
CGAACGAGGGCATGAGTTGATAGGAAATGCCGAT | 0.317 | 0.134 | -0.459 | -0.00432 | -0.811 | 1.27 | 1.61 | 1.43 | 0.315 | 0.987 | 2.5 | 1.68 | -1.02 | -0.376 | 0.547 | 0.35 | 0.349 | 0.4 | -0.46 | 1.88
CCTACTAGGCCAAAAAGGTCATTGATGCCGATAA | 3.79 | 4.67 | 3.6 | 4.54 | 0.985 | 4.84 | 3.56 | 4.24 | 1.54 | 3.67 | 5.03 | 4.58 | -0.262 | -0.187 | 2.71 | 4.88 | 5.01 | 5 | 1.4 | 4.09
TCATATAGGTAATACTGGTGAAAGTCGGCATCTA | 0.82 | 1 | 0.397 | 0.738 | 0.101 | 1.29 | 0.902 | 2.27 | 3.82 | 3.28 | 3.8 | 2.46 | 1.36 | 0.717 | 0.814 | 0.689 | -0.083 | 0.73 | 0.536 | 0.451
TCTGCTAGGTCACCGATGGTCAGCTAATCTGCTA | 3.75 | 3.3 | -0.47 | 2.07 | -0.343 | 3.82 | 3.64 | 4.04 | 2.09 | 3.11 | 4.6 | 4.81 | 0.945 | 0.734 | 0.378 | 1.91 | -1.04 | 2.75 | -1.39 | 4.36
AGAATGAGGTTAAGATAAGGGAAACAGAATACAT | 2.28 | 2.29 | 0.217 | 1.88 | 0.218 | 3.48 | 2.73 | 2.29 | 0.99 | 1.69 | 2.37 | 2.34 | 1.82 | 1.35 | 1.38 | 1.12 | 0.744 | 1.8 | 1.27 | 1.83
CCGACTCGGGCAAGGTTACCATAACGCACAGCCA | -0.303 | 0.69 | -0.249 | 0.349 | -1.13 | 0.95 | 1.01 | 0.916 | -0.148 | -7.81e-07 | 0.68 | 0.196 | -0.901 | -1.26 | -0.121 | 0.246 | -0.0787 | 0.655 | -0.459 | 1.33
ACTATTAGTTGACTTCGGGCAACCGATACGACGC | 0.0947 | 0.0355 | 0.567 | 0.0208 | 0.752 | -0.237 | 0.757 | 0.358 | 0.0391 | 0.162 | -0.0241 | 0.38 | 0.985 | 0.939 | 0.728 | 0.138 | 0.00546 | 0.411 | 0.245 | 0.417
